Compound in this assay: C#CCNC(=O)CCSSCCC(=O)NCCc1ccc(C=O)c(C=O)c1
Kind of assay: lysine labeling ratio R10:1 (500 µM / 50 µM probe), SILAC-ABPP in living cells; higher = lower intrinsic lysine reactivity toward the probe, active = 2 or less. The following applies: HeLa; probe concentrations 500 vs 50 µM. The gist of the method:
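The two probe levels, 50 µM and 500 µM, of an alkyne-tagged, disulfide-linked lysine probe were applied to living light and heavy SILAC HeLa cells in PBS at room temperature, and the labels were run in both forward and reverse orientation. Mixed lysates underwent biotin-azide click chemistry, trypsin digestion, neutravidin capture, DTT release and alkylation before LC-MS/MS on a TIMS-TOF Pro. R is the filtered median high-probe/low-probe MS1 peptide ratio for each lysine, summarised as the median over forward and reverse replicates. Nothing above 20 is reported; such values are set to 20.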
Sequence of UniProt O75083 (O75083 whole entry): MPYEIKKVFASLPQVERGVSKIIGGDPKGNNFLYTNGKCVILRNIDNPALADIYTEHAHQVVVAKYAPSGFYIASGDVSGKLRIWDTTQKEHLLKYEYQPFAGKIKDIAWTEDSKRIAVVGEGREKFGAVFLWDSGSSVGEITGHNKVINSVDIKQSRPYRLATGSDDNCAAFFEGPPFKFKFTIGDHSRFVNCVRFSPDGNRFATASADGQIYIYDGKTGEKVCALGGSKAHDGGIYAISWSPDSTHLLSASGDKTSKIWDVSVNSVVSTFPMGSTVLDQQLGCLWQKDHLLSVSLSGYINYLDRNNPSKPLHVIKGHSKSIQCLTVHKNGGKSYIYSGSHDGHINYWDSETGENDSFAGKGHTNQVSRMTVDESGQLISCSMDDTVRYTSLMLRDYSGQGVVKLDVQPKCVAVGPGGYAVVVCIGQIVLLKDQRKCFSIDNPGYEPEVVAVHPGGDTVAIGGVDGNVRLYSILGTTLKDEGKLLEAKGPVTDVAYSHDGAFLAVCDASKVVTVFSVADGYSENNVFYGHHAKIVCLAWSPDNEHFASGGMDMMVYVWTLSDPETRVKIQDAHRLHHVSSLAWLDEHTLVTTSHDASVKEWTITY
Sequence of UniProt P50454 (P50454 whole entry): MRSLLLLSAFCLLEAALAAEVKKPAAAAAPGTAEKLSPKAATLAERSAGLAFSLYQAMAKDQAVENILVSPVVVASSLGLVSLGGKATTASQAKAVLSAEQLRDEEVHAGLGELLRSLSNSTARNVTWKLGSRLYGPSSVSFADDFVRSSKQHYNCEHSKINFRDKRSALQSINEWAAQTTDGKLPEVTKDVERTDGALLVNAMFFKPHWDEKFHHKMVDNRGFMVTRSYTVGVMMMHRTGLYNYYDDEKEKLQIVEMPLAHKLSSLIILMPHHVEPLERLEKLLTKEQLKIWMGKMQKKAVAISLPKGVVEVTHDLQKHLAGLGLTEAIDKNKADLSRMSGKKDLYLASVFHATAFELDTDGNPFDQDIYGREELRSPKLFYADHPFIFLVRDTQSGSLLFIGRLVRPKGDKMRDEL
Sequence of UniProt Q14108 (Q14108 whole entry): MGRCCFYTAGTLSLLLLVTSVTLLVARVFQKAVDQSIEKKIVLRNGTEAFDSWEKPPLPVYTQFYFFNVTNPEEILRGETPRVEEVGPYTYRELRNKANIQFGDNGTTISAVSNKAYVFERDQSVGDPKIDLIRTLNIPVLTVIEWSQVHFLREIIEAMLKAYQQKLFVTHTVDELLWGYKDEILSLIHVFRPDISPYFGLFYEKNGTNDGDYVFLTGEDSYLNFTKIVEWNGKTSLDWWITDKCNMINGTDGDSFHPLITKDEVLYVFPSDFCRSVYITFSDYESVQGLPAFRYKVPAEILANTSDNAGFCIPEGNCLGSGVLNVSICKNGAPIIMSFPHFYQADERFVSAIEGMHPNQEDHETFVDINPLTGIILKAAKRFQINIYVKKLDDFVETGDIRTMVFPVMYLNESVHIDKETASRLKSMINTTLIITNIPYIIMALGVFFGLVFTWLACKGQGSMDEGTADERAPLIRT
Sequence of UniProt Q13813 (Q13813 whole entry): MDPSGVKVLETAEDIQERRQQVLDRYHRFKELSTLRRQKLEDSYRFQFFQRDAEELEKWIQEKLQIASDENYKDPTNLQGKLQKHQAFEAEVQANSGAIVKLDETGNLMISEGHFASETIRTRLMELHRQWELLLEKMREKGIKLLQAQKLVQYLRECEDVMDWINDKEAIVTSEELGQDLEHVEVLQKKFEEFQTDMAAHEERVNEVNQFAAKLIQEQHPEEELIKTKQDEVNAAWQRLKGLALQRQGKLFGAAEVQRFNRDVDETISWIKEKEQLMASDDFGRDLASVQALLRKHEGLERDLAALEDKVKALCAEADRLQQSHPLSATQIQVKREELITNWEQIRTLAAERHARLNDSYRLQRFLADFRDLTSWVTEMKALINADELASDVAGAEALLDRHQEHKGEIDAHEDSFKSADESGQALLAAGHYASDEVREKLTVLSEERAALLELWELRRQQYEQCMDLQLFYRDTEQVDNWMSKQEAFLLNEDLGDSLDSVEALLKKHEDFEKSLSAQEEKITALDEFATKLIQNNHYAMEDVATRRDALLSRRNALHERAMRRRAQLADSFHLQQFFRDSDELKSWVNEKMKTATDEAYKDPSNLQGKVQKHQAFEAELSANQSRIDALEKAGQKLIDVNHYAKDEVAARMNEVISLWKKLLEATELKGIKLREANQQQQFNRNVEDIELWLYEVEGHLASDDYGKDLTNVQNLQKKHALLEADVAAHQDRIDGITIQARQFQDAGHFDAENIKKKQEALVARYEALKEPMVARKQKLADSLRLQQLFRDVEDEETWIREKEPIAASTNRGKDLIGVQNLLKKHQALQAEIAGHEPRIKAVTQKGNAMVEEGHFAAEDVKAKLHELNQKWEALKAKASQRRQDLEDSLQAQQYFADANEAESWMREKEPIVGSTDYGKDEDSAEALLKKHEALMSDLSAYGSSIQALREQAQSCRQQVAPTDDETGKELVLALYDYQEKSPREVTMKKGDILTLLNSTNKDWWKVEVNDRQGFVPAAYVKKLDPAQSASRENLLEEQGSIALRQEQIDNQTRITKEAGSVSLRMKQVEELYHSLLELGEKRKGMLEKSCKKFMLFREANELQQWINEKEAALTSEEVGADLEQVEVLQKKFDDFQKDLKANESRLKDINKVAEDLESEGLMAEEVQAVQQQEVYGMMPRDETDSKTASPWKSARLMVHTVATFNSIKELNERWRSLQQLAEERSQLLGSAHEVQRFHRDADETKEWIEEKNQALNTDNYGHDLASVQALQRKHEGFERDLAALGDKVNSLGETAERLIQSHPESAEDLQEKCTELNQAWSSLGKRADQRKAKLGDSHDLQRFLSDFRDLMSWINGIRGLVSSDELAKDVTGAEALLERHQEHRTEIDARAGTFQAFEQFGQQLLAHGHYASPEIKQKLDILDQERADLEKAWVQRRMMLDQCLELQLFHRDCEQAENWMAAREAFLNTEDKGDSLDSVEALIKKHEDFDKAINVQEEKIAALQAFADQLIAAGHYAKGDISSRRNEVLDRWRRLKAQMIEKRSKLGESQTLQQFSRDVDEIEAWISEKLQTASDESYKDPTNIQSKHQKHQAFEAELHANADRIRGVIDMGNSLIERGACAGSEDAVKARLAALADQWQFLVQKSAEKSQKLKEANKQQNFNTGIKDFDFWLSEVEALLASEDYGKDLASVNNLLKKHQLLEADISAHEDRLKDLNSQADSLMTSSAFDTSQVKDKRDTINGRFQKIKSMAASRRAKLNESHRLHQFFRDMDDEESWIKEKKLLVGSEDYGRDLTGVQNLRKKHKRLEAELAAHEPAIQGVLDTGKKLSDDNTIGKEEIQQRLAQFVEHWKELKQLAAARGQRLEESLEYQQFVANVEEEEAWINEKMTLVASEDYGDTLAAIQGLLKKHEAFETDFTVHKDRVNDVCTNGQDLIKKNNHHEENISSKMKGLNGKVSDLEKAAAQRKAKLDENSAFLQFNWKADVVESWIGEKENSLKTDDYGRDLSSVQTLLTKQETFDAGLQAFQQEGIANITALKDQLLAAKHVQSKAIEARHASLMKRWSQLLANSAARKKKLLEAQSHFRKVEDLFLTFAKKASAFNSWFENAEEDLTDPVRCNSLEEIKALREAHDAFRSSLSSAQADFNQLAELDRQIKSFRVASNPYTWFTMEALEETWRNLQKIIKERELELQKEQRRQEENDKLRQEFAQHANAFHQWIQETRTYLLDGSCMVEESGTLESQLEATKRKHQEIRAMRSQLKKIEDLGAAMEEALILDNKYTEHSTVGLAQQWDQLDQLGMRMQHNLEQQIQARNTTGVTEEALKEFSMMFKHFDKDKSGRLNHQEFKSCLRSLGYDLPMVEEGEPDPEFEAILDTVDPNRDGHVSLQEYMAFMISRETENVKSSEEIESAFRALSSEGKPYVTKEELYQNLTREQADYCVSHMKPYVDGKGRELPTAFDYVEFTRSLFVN
Sequence of UniProt P30101 (P30101 whole entry): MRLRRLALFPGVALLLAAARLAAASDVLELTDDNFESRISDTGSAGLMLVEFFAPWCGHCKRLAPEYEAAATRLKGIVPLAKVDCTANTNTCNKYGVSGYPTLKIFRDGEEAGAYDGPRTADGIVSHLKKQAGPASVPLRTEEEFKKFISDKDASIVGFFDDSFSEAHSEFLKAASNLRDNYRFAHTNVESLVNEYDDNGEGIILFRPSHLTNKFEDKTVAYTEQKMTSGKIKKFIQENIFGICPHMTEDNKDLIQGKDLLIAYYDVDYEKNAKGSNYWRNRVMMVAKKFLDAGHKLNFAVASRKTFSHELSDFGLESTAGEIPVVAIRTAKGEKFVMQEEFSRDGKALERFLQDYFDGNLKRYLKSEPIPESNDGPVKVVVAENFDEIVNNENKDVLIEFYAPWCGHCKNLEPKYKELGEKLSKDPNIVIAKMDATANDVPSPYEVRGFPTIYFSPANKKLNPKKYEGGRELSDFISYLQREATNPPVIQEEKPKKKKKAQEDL
Sequence of UniProt Q9UQ80 (Q9UQ80 whole entry): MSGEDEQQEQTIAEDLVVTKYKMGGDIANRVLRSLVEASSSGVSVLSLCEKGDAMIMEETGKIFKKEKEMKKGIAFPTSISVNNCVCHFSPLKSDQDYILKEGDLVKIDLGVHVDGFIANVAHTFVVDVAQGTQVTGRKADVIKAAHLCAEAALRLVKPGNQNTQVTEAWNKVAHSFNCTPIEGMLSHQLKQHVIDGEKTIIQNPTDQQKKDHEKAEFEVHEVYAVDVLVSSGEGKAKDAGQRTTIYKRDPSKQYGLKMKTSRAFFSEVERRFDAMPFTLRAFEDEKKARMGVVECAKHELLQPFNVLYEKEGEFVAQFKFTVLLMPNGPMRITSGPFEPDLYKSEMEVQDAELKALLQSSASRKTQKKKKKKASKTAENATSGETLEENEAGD
For “SERPINH1 (lysine site: K39) (UniProt P50454)”, the “lysine labeling ratio R10:1” value is 5.74 (inactive).
The figure for “TFRC (lysine site: K665) (UniProt P02786)” is 1.78 (active).
The figure for UniProt P46781 (lysine site: K139) is 3 (inactive).
Turning to UniProt P62805 (lysine site: K32), the “lysine labeling ratio R10:1” value is 7.5 (inactive).
“RAB11B (lysine site: K179) (UniProt Q15907)”: the “lysine labeling ratio R10:1” value is 3.25 (inactive).
As to “CLTA (lysine site: K242) (UniProt P09496)”, the “lysine labeling ratio R10:1” value was 5.68 (inactive).
As for UniProt Q99466 (lysine site: K1372), the “lysine labeling ratio R10:1” value was 9.22 (inactive).
As for UniProt P02533 (lysine site: K293), the figure is 2.74 (inactive); as for “WDR1 (lysine site: K81) (UniProt O75083)”, 0.967 (active); as for “CYR61 (lysine site: K208) (UniProt O00622)”, 2.96 (inactive).
On to “SPTAN1 (lysine site: K1141) (UniProt Q13813)”, for which the “lysine labeling ratio R10:1” value is 17.4 (inactive).
For the target “DDR1 (lysine site: K112) (UniProt Q08345)”, the “lysine labeling ratio R10:1” value is 2.03 (inactive).
As for “ITGA6 (lysine site: K953) (UniProt P23229)”, the figure is 3.1 (inactive); as for “PDIA3 (lysine site: K362) (UniProt P30101)”, 2.15 (inactive); as for “SCARB2 (lysine site: K129) (UniProt Q14108)”, 5.93 (inactive).
As for “PA2G4 (lysine site: K238) (UniProt Q9UQ80)”, the figure is 1.53 (active); as for “PLS3 (lysine site: K346) (UniProt P13797)”, 0.842 (active).

The record behind these values is the supplement of paper PMC11001985.
